Assay outcomes deposited in PubChem BioAssay by several laboratories.
BoNT-F LC inh: BoNT F light chain protease inhibition; AID 588497; inhibition, % at 10 µM; 0.22% of 360,000 active; Multiplex microsphere protease cleavage assay, flow cytometry; in the data active means inhibition above about 35%, passing the limit was not always enough; inconclusive means no clear call, values can overlap the other calls; further: plate controls were buffer without enzyme for full effect and enzyme alone for no effect
GDH-TPI counter: counter-screen for M. tuberculosis FBA inhibitors: GDH-TPI coupled enzymes. inhibition, % at 4.8 µM. 1.2% of 360,000 active. GDH-TPI coupled enzyme counterscreen, NADH absorbance; in the data active means inhibition above about 30%;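 further: 0% = DMSO wells and 100% = wells lacking the enzyme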
Mtb FBA inh: inhibitors of M. tuberculosis fructose-bisphosphate aldolase; purified M. tuberculosis FBA, fluorescence read-out; inhibition, % at 1 µM; 2.3% of 360,000 active; AID 588726; in the data active means inhibition above about 27%;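 further: 0% = vehicle and 100% = reference inhibitor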
Target sequence (P9WQA3 whole entry, looked up): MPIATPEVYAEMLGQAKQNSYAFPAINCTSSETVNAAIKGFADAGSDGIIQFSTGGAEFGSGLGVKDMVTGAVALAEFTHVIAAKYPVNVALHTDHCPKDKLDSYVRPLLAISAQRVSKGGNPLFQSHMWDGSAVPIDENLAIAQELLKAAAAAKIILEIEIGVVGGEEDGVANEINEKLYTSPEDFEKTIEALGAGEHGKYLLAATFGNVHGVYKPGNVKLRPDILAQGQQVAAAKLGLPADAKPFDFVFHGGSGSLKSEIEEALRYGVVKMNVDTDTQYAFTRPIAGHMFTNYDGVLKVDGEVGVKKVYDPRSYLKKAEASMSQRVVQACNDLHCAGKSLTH
BoNT A protease: blocks Botulinum neurotoxin A light chain protease; multiplex microsphere protease substrate cleavage, flow cytometry; inhibition, % at 10 µM; 0.17% of 360,000 active; further: plate controls were buffer without enzyme for full effect and enzyme alone for no effect
Bead autofluor: counter-screen for toxin protease inhibitors: compound fluorescence | compound autofluorescence counterscreen, microsphere flow cytometry; hits give high values | fluorescence intensity (concentration not given with the values) | 3.1% of 360,000 active; in the data active means fluorescence intensity above about 16000; inconclusive means no clear call, values can overlap the other calls
Anthrax LF inh2: inhibitors of Bacillus anthracis lethal factor protease; AID 588501; 0.12% of 360,000 active; inhibition, % at 10 µM; multiplex microsphere protease cleavage assay, LF; P15917; further: plate controls were buffer without enzyme for full effect and enzyme alone for no effect
Starred values were filed as active, the others as inactive; ? = inconclusive; . = no result given; + = active, no number. A selection: hits, their analogues and other compounds. The true share with any hit is near 6.7%. Unless noted, no stated cut-off is given here; in the data, active means inhibition above about 30%; inconclusive means no clear call, values can overlap the other calls; inactive means below that.

SMILES	BoNT-F LC inh	GDH-TPI counter	Mtb FBA inh	BoNT A protease	Bead autofluor	Anthrax LF inh2
COc1ccc(OC)c(C2SCCN2S(C)(=O)=O)c1 (stereo not drawn)	4	-2	2	0	22914*	1
CC(=O)c1c(C)[nH]c(C(=O)COC(=O)c2nccnc2N)c1C	2	10	157*	3	?	0
CCOc1ccc(CNc2ccc(N3CCCC3)cc2)cc1	-103	6	1	0	7093	-36
COc1cccc(N2C(=O)C(c3ccccc3)=C(c3nc4ccccc4s3)C2NC(C)=O)c1 (stereo not drawn)	3	24	-2	?	21453*	0
Cc1[nH]n(-c2ccccc2)c(=O)c1S(=O)(=O)c1ccccc1	-1	3	1	0	16181*	-2
Cc1ccc(NC(=O)c2oc3ccccc3c2NC(=O)c2ccc3c(c2)OCO3)cc1	4	5	7	5	20506*	0
Cn1nc(C(C)(C)C)cc1N1C(=O)CCC1(C)C(=O)NC1CCCCC1 (stereo not drawn)	-3	.	0	-1	5493	-1
CCN(CC)S(=O)(=O)c1csc(C(=O)OCC(=O)c2ccccc2)c1	-1	7	-1	-2	17304*	-4
CCCCC1=CC2=CC(=O)C(C)(OC(=O)C3CCCC3)C(=O)C2=CO1 (stereo not drawn)	5	3	-2	2	3096	-5
Clc1ccc(OCCCCN2CCCCC2)cc1	-17	10	4	0	3168	-10
Cc1ccccc1NC(=O)OCc1cn(-c2ccc(Cl)cc2)nn1	1	8	1	0	22413*	-4
CSc1c(C#N)c(N)nc2sc(C(=O)c3ccccc3)c(N)c12	?	46*	-2	8	2932	5
CNc1oc(/C=C/c2cccc(OC)c2)nc1C#N	?	28	+	-2	3886	-12
O=C(CCN1C(=O)S/C(=C\c2ccc(F)cc2)C1=O)Nc1ccc(O)cc1C(=O)O	-9	43*	0	-2	5729	-4
COc1ccc(C)cc1S(=O)(=O)N1CC(C)OC(C)C1 (stereo not drawn)	2	3	3	0	2456	0
O=C(NCCCn1ccnc1)Nc1ccc(Cl)c(Cl)c1	-15	-7	-1	-3	10262	0
CCCn1c(=S)[nH]c2ccccc2c1=O	-5	2	-1	-1	4013	-4
CCOC(=O)/C(=C/c1ccc(OC(=O)c2ccncc2)cc1)C(C)=O	-7	7	-2	-2	4653	-6
CN1C[C@H](CO)C=C2c3cccc4[nH]cc(c34)C[C@H]21	-44	9	172*	1	3624	-22
O=C(N/N=C/C(Br)=C/c1ccccc1)C1CC1	0	21	-1	0	4627	-7
CC(=O)Nc1cccc(-n2nnc(SCC(N)=O)n2)c1	7	-1	3	0	4411	1
CN(Cc1ccccc1)S(=O)(=O)c1ccc2c(c1)n(C)c(=O)c(=O)n2C	3	-15	2	-1	4841	-8
CCCCc1[nH]c(=O)c(C#N)c2c1CCCC2	3	12	11	0	9802	-1
CCOC(=O)C1C(=O)NC(SC)=C(C#N)C1c1ccccc1F (stereo not drawn)	1	8	-1	0	22567*	-2
CN1C(=O)[C@H]2[C@@H](c3ccc(C(F)(F)F)cc3)N[C@]3(CCCN(Cc4ccc(C(F)(F)F)cc4)C3=O)[C@H]2C1=O	-8	-1	-4	0	3765	-8
SMILES	BoNT-F LC inh	GDH-TPI counter	Mtb FBA inh	BoNT A protease	Bead autofluor	Anthrax LF inh2
Cc1noc(C)c1-c1nnc(-c2ccc(C(F)(F)F)cc2)o1	-14	-3	3	-2	4972	10
CC(=O)Oc1ccc(/C=N\NC(=O)c2cc3c(ccc4ccccc43)o2)cc1	-18	10	5	-6	7445	-3
CCOC(=O)c1[nH]c(C)c(C(=O)NCCCN2CCOCC2)c1C	8	8	0	1	10335	-3
CCCCOC(=O)C1=C(C)Nc2ncnn2C1c1ccc(OCC)c(OC)c1 (stereo not drawn)	0	18	-1	1	19529*	-5
CCOC(=O)CN1C(=O)CSc2ccccc21	-6	9	4	-3	24381*	1
CCOC(=O)N1CCN(S(=O)(=O)c2ccc(F)c(C(=O)Nc3cccc(Cl)c3C)c2)CC1	-11	5	-1	-1	2639	-4
